Source: PubChem BioAssay
DAX1 inh-1: inhibits human nuclear receptor DAX1. HEK293 Gal4-DAX1 luciferase reporter, luminescence. inhibition, % at 6.75 µM. 340,000 tested, 0.99% active. AID 504766;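 active = inhibition above the mean over all tested compounds plus 3 SD, cut at about 4.2% in these data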;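 note: 0% = DAX1-transfected cells with DMSO and 100% = empty-vector control cells with DMSO; inhibition shows as a rise in luminescence from relieved DAX1 repression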
Target sequence (P51843 207-470 limits assumed): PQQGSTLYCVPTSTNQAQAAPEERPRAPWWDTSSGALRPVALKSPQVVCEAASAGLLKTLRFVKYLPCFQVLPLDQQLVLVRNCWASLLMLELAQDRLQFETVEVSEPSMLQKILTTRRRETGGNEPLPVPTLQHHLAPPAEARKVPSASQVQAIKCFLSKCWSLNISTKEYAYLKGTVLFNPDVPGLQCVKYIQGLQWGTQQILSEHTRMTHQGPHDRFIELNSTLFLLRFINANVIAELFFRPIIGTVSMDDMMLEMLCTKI
ssDAF12 agonist: activators of S. stercoralis DAF-12 nuclear receptor. activation, % at 6.8 µM. HEK293 ssDAF-12/GRIP1 lit1-tk-luc reporter, luminescence; % of 3 µM dafachronic acid response. 370,000 tested, 1% active. AID 652126;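 active = activation above the mean over all tested compounds plus 3 SD, cut at about 0.9% in these data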;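 note: 0% = DMSO-only wells and 100% = 3 µM delta7-dafachronic acid wells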
hgDAF12 agonist: agonists of H. glycines DAF-12 nuclear receptor; 370,000 tested, 1.8% active; HEK293 GAL4-hgDAF12 UAS-luciferase reporter, agonist luminescence; normalized to butyrate control; activation, % at 6.8 µM;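 active = activation above a cutoff set at the mean of all screened compounds plus 3 SD, cut at about 10% in these data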;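 note: 0% = DMSO wells and 100% = sodium butyrate wells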
DAX1 inh-2: blocks DAX1 repression of SF-1 activated StAR promoter; 370,000 tested, 1.1% active; AID 652010; inhibition, % at 6.8 µM; HEK293T StAR-luciferase reporter, SF-1/DAX-1 repression relief;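 active = inhibition above the mean over all tested compounds plus 3 SD, cut at about 3.6% in these data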;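 note: 0% = DAX-1 cells with DMSO and 100% = cells lacking DAX-1 with DMSO; higher inhibition means more luminescence from relief of DAX-1 repression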
SMARCA2 activ: increases SMARCA2 function in MMTV reporter cells. MG213 cells, MMTV-luciferase reporter, dexamethasone, overnight. activation, % at 9.1 µM. 370,000 tested, 1% active. AID 652017; in the data active = activation above about 7.8%;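 note: 0% = vehicle wells and 100% = reference activator wells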
hcDAF-12 act: activators of H. contortus DAF-12 nuclear receptor; HEK293 hcDAF-12 lit1-tk-luc reporter, luminescence; 0% DMSO, 100% Δ7-dafachronic acid; activation, % at 6.8 µM; 370,000 tested, 1.4% active;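 active = activation above the mean of all tested compounds plus 3 SD, cut at about 5.5% in these data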;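 note: 100% = response to 3 µM Δ7-dafachronic acid high control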
LXRb hcDAF ctr: LXR-beta agonism as hcDAF-12 counter-screen. 3,400 tested, under 10 active. shares compounds with hcDAF-12 act. HEK293 Gal4-LXR tk-luc reporter, luminescence, 24 h; normalized: DMSO 0%, positive control 100%. AID 743027. activation, % at 6.8 µM;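 active = mean percent activation of the reporter above a cutoff set as the average over tested compounds plus their standard deviation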
Target sequence (P55055 whole entry, looked up, the tested form may be a part): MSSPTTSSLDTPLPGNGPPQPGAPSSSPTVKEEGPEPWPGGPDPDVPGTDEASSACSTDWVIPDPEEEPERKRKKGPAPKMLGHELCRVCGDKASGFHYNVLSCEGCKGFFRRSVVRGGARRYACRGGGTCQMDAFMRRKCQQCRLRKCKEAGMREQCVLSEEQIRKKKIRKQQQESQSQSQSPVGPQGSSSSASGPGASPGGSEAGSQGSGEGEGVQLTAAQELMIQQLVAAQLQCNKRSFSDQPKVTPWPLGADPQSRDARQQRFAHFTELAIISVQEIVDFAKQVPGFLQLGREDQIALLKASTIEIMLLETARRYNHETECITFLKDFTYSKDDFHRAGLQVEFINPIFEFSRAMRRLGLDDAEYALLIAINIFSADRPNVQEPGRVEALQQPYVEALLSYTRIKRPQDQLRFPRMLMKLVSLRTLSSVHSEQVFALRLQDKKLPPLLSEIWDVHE
hcDAF12 conf: confirmation of H. contortus DAF-12 agonists; shares compounds with hcDAF-12 act; 3,400 tested, 61% active; AID 743032; HEK293 hcDAF-12 lit1-tk-luc reporter, luminescence; % of Δ7-dafachronic acid response; activation, % at 6.8 µM;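 active = mean activation across triplicate tests above the threshold derived from the earlier primary screen, cut at about 5.5% in these data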;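 note: 0% = DMSO only wells and 100% = 3 µM Δ7-dafachronic acid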
hgDAF12 ag: confirmation of H. glycines DAF-12 agonists; shares compounds with hgDAF12 agonist; activation, % at 6.8 µM; 3,300 tested, 80% active; HEK293 GAL4-hgDAF12 luciferase reporter, agonist mode; percent of butyrate response; AID 743050;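 active = mean activation over triplicate wells above the hit cutoff derived from the earlier primary screen, cut at about 11% in these data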;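 note: 0% = DMSO low control and 100% = 2 mM sodium butyrate high control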
LXRb DAF12 ctr: activates human LXR-beta, counter-screen for DAF-12 agonists; shares compounds with hgDAF12 agonist; HEK293 Gal4-LXR luciferase reporter, 24 h; activation, % at 6.8 µM; 3,300 tested, under 10 active; AID 743051;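 active = mean activation of the triplicate above a set limit carried over from the primary screen, none filed active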
* = called active by the depositor; · = no result shown. This is a sample that favours compounds with a hit; in the whole collection about 4.8% have one here.

SMILES | DAX1 inh-1 | ssDAF12 agonist | hgDAF12 agonist | DAX1 inh-2 | SMARCA2 activ | hcDAF-12 act | LXRb hcDAF ctr | hcDAF12 conf | hgDAF12 ag | LXRb DAF12 ctr
CCc1ccccc1NC(=O)CNC(=O)CCNC(=O)Nc1ccccc1 | 1 | -2 | 0 | 3 | -4 | 2 | · | · | · | ·
O=c1ccsn1Cc1ccccc1 | -1 | -1 | -2 | 0 | 2 | -2 | · | · | · | ·
COc1ccc(C2CC(C)(c3ccc(OC)cc3OC)Nc3ccccc3N2)c(OC)c1 (stereo not given) | 1 | -2 | 2 | 0 | -2 | 1 | · | · | · | ·
CCOc1ncccc1C(=O)Nc1nc(SC)ns1 | 2 | 0 | 14* | 1 | 3 | 6.9* | 0 | 6.1* | 11* | 0
c1ccc(OCc2nc3ccccc3s2)cc1 | 5.8* | 1.6* | 14* | 3 | 4 | 8.6* | 1 | 5.9* | 18* | 1
Nc1nc(-c2cc(-c3ccccc3)no2)cs1 | 4 | 1 | 18* | 2 | 6 | 7.9* | 1 | 5 | 21* | 1
Cc1ccc(Nc2nc(-c3ccccc3)cs2)nc1 | -1 | 1.9* | 13* | 3.7* | 0 | 19* | 2 | 17* | 23* | 1
Cc1[nH]c2ccccc2c1/C=N/NC(=O)c1cccc(Br)c1 | 1 | · | · | · | · | · | · | · | · | ·
CCc1nnc(NC(=O)c2ccc(C)o2)s1 | 0 | 0 | 6 | 3 | 6 | 1 | · | · | · | ·
Cc1ccc(NC(=O)c2cc3ccccc3oc2=N)cc1 | 2 | 0.9* | 14* | 3.7* | 4 | 11* | 1 | 17* | 7 | 1
Cc1cc(O)ccc1N/C=C/c1onc(C)c1[N+](=O)[O-] | 1 | 0.9* | 17* | 2 | 8 | 7.9* | 1 | 6.2* | 15* | 1
O=[N+]([O-])c1ccccc1COc1ccc(Cl)c2cccnc12 | 4.8* | 0 | 15* | 3 | 6 | 9.1* | 2 | 7.8* | 16* | 1
CC(=O)Nc1ccc(-c2ccnc3c2CC(C)(C(=O)Nc2cccc(OC(F)(F)F)c2)O3)cc1 (stereo not given) | · | -1 | -1 | -1 | -3 | -1 | · | · | · | ·
COCCN1Cc2c(sc(C)c2C)N(C(=O)c2ccccc2)C1 | 2 | 1.7* | 14* | 2 | 4 | 9.2* | 0 | 3 | 8 | 0
Cc1cccc(C)c1-n1nnnc1C1c2ccccc2C(=O)N1CCc1ccccc1F (stereo not given) | · | 0 | 10 | 1 | 5 | 1 | · | · | · | ·
CCCOc1ccc(-c2nc(OC)c3ccccc3n2)cc1 | 1 | 2.6* | 17* | 4.1* | 6 | 16* | 0 | 4 | 3 | 0
CCNC(=S)/N=C(\N)Nc1nc(C)c2cc(C)ccc2n1 | 4.6* | 0 | 14* | 4.3* | 5 | 6.6* | 1 | 7.6* | 13* | 0
Cc1ccc2nc(-c3ccc(NC(=S)NCC(C)(C)CN(C)C)cc3)sc2c1 | 13* | 0 | 18* | 4.0* | 7 | 7.8* | 1 | 4 | 13* | 1
Cc1cc(N/N=C(/CCC(=O)O)C(=O)O)nc2ccccc12 | 0 | -1 | 2 | 0 | 1 | 1 | · | · | · | ·
O=C(Nc1ncccc1Cl)c1cc2ccccc2o1 | 2 | 1 | 16* | 2 | 3 | 7.3* | 1 | 6.2* | 18* | 1
Cc1nc(-c2ccc(F)cc2)c(CC(=O)N2CCN(S(=O)(=O)c3cccc(Cl)c3)CC2)s1 | -2 | -1 | -3 | -3 | -2 | -2 | · | · | · | ·
CCCCN(C)c1c(C)nc2ccc(C(=O)NCc3ccc(OC)cc3)cn12 | · | -1 | -1 | 1 | -5 | -1 | · | · | · | ·
Cc1cc(OCc2nc3ccccc3s2)ccc1N | 3 | 2.0* | 14* | 2 | 4 | 13* | 1 | 14* | 19* | 1
Cc1ccc(Cc2c(-c3ccc(C)cc3)nc3ccc(Br)cn23)cc1 | 3 | 0 | 9 | 3 | 2 | 5 | · | · | · | ·
N#Cc1ccccc1S(=O)(=O)N1CCN(Cc2cc3c(cc2Br)OCCO3)CC1 | 0 | -1 | -1 | 0 | -4 | 1 | · | · | · | ·
SMILES | DAX1 inh-1 | ssDAF12 agonist | hgDAF12 agonist | DAX1 inh-2 | SMARCA2 activ | hcDAF-12 act | LXRb hcDAF ctr | hcDAF12 conf | hgDAF12 ag | LXRb DAF12 ctr
CC(NC(=O)c1cc2ccccc2o1)C(=O)O (stereo not given) | 1 | -1 | 0 | 0 | 1 | -1 | · | · | · | ·
COc1ccc2[nH]c(C(=O)Nc3cccc(C)n3)cc2c1 | · | 0.9* | 15* | 3.7* | 2 | 7.9* | 2 | 6.2* | 22* | 1
Fc1cccc(Cl)c1Cc1noc(/C=C/c2ccccc2)n1 | 1 | -1 | 5 | 2 | 1 | 0 | · | · | · | ·
C#CCn1c(S(=O)(=O)Cc2ccc(F)cc2)nc(-c2ccccc2)c1-c1ccccc1 | -3 | -2 | -8 | -3 | -6 | -3 | · | · | · | ·
Cc1ccc(NC(=O)c2ccc(C)cc2)cc1 | -2 | 1 | 14* | 3 | 2 | 7.8* | 1 | 5.7* | 21* | 1
CC(=O)NCCNc1nc2c(-c3cccc(C(F)(F)F)c3)nnn2c2ccccc12 | 1 | 0 | -1 | 1 | 1 | 4 | · | · | · | ·
S=C(c1ccccc1)N1CCSCC1 | -1 | -1 | -1 | 0 | 2 | 1 | · | · | · | ·
CCCc1nc2c3ccccc3ccn2c1Cc1ccccc1 | · | 1.3* | 23* | 4.1* | 0 | 7.0* | 1 | 12* | 16* | 1
COc1ccc(-c2csc(Nc3ncccc3C)n2)cc1 | 3 | 1 | 17* | 2 | 1 | 7.5* | 1 | 5 | 17* | 1
O=C(CSc1nnc(CNC(=O)c2ccccc2)o1)NCCc1ccccc1 | 0 | -1 | -2 | 1 | 2 | -1 | · | · | · | ·
CC(=O)Oc1ccccc1Cn1c(C)c(C(=O)NCc2cccc(Cl)c2)sc1=O | · | -2 | -2 | -1 | -2 | -2 | · | · | · | ·
O=C(Nc1ccc(-c2nc3cccnc3s2)cc1)c1cccnc1Cl | 2 | 0 | 23* | 3.7* | 2 | 7.9* | 2 | 5.6* | 24* | 1
N/C(=N\OC(=O)c1cc(Br)ccc1Cl)c1ccccn1 | 2 | 3.8* | 21* | 3.7* | 4 | 16* | 1 | 15* | 23* | 1
